Test results published in PubChem BioAssay.

Experiment: probe aNOTCH2 binding on compound microarray – biochemical, small-molecule microarray, 635/667 nm fluorescence, primary screen (AID 1121);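 also: score merges feature fluorescence read at 667 nm with its signal to noise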
Details: higher = more signal

| Structure (SMILES) | composite z-score |
| --- | --- |
| CCCN1C(=O)[C@@]2(CCC(=O)OC(C)(C)C)N=C(c3ccc(OCCCO)cc3)O[C@H]2c2ccccc21 | -0.0633 |
| O=C(O)[C@H]1C[C@H]2C(=O)NCC(=O)N2[C@H]1c1ccc(O)cc1 | -0.0761 |
| CC(C)c1ccc(NN2C(C(O)c3ccc(N(C)C)cc3)C=CC3C(=O)N(c4ccccc4)C(=O)C32)cc1 (configuration not stated) | 0.0147 |
| CCC[C@@H]1C=C(C(=O)O)[C@H](c2ccc(C)cc2)N1S(=O)(=O)c1ccc(C)cc1 | 0.0029 |
| CC(C)c1ccc(NN2C(C(O)c3c(F)cccc3Cl)C=CC3C(=O)N(c4ccccc4)C(=O)C32)cc1 (configuration not stated) | 0.395 |
| CC(C)=CCCC(C)=CC(O)C1C=CC2C(=O)N(c3ccccc3)C(=O)C2N1Nc1ccccc1 (configuration not stated) | 0.251 |
| COCC1=C2[C@@H](CCc3ccccc3)OB(O)C[C@@H]2[C@@H]2C(=O)N(Cc3ccccc3)C(=O)[C@@H]2C1 | -0.14 |
| COC(=O)[C@@]1(Cc2ccc(OC)cc2)[C@H]2c3cc(C(=O)N4CCCC4)n(CCc4c[nH]c5cc(F)ccc45)c3C[C@H]2CN1C(=O)c1ccccc1 | 0.0064 |
| CC(C)N1CC=CC23O[C@@H]4C=CCOC(=O)[C@@H]4[C@H]2C(=O)N(CCO)[C@@H]3C1=O (some centres not stated) | -0.14 |
| COC(=O)C(CC#Cc1ccc2c(c1)[C@]1(C(=O)N2)[C@H](c2ccc(OCCO)cc2)N2[C@H](c3ccccc3)[C@H](c3ccccc3)OC(=O)[C@H]2[C@@H]1C(=O)NC[C@H](O)c1ccccc1)C(=O)OC | -0.115 |
| CC(C)NC(=O)[C@@]1(Cc2ccccc2I)c2ccccc2C(=O)N(Cc2ccccc2)[C@H]1c1ccc(CO)cc1 | -0.0608 |
| CCOC(=O)C[C@H]1[C@H](OC(=O)Cc2ccc3c(c2)OCO3)[C@@H](NC(=O)c2ccc(-c3ccccc3)cc2)c2cc(OCCCO)ccc2N1C(=O)c1ccccc1 | -0.0649 |
| CC(c1ccccc1)C(O)C1C=CC2C(=O)NC(=O)C2N1Nc1ccccn1 (configuration not stated) | 0.0012 |
| COc1ccc(C#Cc2ccc3c(c2)[C@]2(C(=O)N3)[C@H](c3ccc(O)cc3)N3[C@H](c4ccccc4)[C@H](c4ccccc4)OC(=O)[C@H]3[C@@H]2C(=O)NC[C@H](O)c2ccccc2)cc1 | -0.189 |
| O=C1O[C@H](c2ccccc2)[C@H](c2ccccc2)N2[C@H]1[C@@H](C(=O)O)[C@]1(C(=O)Nc3ccc(C#CC4(O)CCCCCC4)cc31)[C@H]2c1ccc(OCCO)cc1 | -0.0727 |
| NCCCCCCNC(=O)[C@H]1C[C@H]2C(=O)NCC(=O)N2[C@H]1c1cccc(OCCO)c1 | -0.153 |
| C=CCOC(=O)[C@H]1[C@@H]2C(=O)O[C@@H](c3ccccc3)[C@@H](c3ccccc3)N2[C@@H](c2ccc(OCCOC(=O)[C@@H]3C[C@@H]4C(=O)NCC(=O)N4[C@@H]3c3ccc(O)cc3)cc2)[C@]12C(=O)Nc1ccccc12 | -0.168 |
| [N-]=[N+]=Nc1ccccc1C[C@]1(C(=O)NCCN2CCOCC2)N=C(c2ccc(OCCCO)cc2)O[C@H]1c1ccccc1 | -0.0849 |
| CC(C)N1C(=O)C[C@@](C(=O)NCc2ccccc2)(c2ccc([N+](=O)[O-])cc2)[C@H]1c1ccc(CO)cc1 | -0.0617 |
| O=C1OCCC/C=C\[C@H]2OC34C=CCN(Cn5nnc6ccccc65)C(=O)[C@H]3N(CCCCCO)C(=O)[C@@H]4C12 (some centres not stated) | -0.14 |
| NCCCCCNC(=O)[C@H]1C[C@H]2C(=O)NCC(=O)N2[C@H]1c1cccc(OCCO)c1 | -0.136 |
| CN1C=C(C(=O)OCCS(C)(=O)=O)C(C(=O)OCCS(C)(=O)=O)=CC(CCCO)=CC1C1CC1 (configuration not stated) | -0.108 |
| COCCOC(=O)N1C(=O)[C@@]2(c3cc(C#CC4=CCCCC4)ccc31)[C@H](C(=O)NC[C@H](O)c1ccccc1)[C@H]1C(=O)O[C@H](c3ccccc3)[C@H](c3ccccc3)N1[C@@H]2c1ccc(O)cc1 | 0.103 |
| CCCCCCCCCCC(O)C1C=CC2C(=O)N(Cc3ccccc3)C(=O)C2N1n1cnnc1 (configuration not stated) | 0.0605 |
| Cc1ccccc1C(O)C1C=CC2C(=O)N(C)C(=O)C2N1N1CCCCC1 (configuration not stated) | 0.21 |
| CC(=O)NCCCC[C@@H]1NC(=O)[C@@H]2C[C@H](C(=O)NCCCCCCNC(=O)CS)[C@H](c3ccc(O)cc3)N2C1=O | -0.129 |
| C=CCOC(=O)[C@H]1[C@@H]2C(=O)O[C@@H](c3ccccc3)[C@@H](c3ccccc3)N2[C@@H](c2ccc(OCCOC(=O)[C@@H]3C[C@@H]4C(=O)N5CCC[C@H]5C(=O)N4[C@@H]3c3ccc(O)cc3)cc2)[C@]12C(=O)Nc1ccccc12 | -0.104 |
